Test results published in PubChem BioAssay (NCI).
About 83,000 compounds went through this panel and 20% of them were active in at least one assay; those are over-represented in the sample as a whole.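 Interpretation: 100, growth as untreated; towards 0, rising growth inhibition; 0, no net growth; 0 to -100, cell death. Compounds scoring below 10 were considered active.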 A number with no mark means an inactive call. Calls of active or inactive are those of the source.

Tested on: SR leukemia
Assay: NCI-60 one-dose screen, 48 h (100 = growth as untreated, 0 = no growth, -100 = all killed)
Conditions: 10 µM unless noted
Procedure: Growth inhibition of the SR human tumor cell line is measured as a screen for anti-cancer activity. Cells are grown in 96 well plates and exposed to the test compound for 48 hours. Compounds are tested at a single concentration, which is 10^-5 M for most compounds. The reported endpoint is percent growth (GI% or GIPRCNT), where numbers from 0 - 100% represent growth inhibition, and numbers from -100% - 0 represent cell death. For example, a value of 40 represents 60% growth inhibition. A value of 0 means no net growth occurred over the course of the experiment. A value of -40 indicates 40% of cells at the beginning of the experiment died by the end of the experiment. A value of -100 means all cells are dead at the end of the experiment.
NCI-60 Human Tumor Cell Lines Screen was performed using the standard one-dose NCI protocol, which is described in more detail at https://dtp.cancer.gov/discovery_development/nci-60/default.htm.
Compounds with GIPRCNT values below 10 were considered active. Activity score was based on GIPRCNT using the following formula: […]
Score is 0 for GIPRCNT values of 100 or above, 50 for GIPRCNT values of 0, and 100 for GIPRCNT values of -100.

| Compound | growth |
| --- | --- |
| O=C(O)c1ccc(-c2nn(-c3ccc(C(=O)O)cc3)cc2/C=N/Nc2c(F)c(F)cc(F)c2F)cc1 | 94% |
| COc1ccc(/C=C2/C(=O)Nc3cc(Cl)c(-c4csc(N)n4)cc32)cc1 | 18.4% |
| CCOC(=O)C1=C(N)Oc2cc(OC)ccc2C1c1ccc(F)c(F)c1 (stereo not given) | 12.7% |
| CCN(CC)CCNc1ccc([N+](=O)[O-])c2sc3cc(Cl)ccc3c(=O)c12 | 9.3% (active) |
| CCCCn1c(-c2cccc(OC)c2)nc2cc(OC)c(OC)cc2c1=O | 75.1% |
| CN1CCN(CC(=O)N(C)c2ccc(N=C(c3ccccc3)c3c(O)[nH]c4ccc(C#N)cc34)cc2)CC1 | 0.738% (active) |
| O=C(O)c1ccc2nc(-c3ccc(OCCCCCOc4ccc(-c5nc6ccc(C(=O)O)cc6[nH]5)cc4)cc3)[nH]c2c1 | 120% |
| Cc1nc(N)nc(SCc2ccccc2)c1Br | 74.4% |
| O=C(NCCNc1nccc(-c2c(-c3cccc(O)c3)nc3sccn23)n1)c1cc(N2CCOCC2)cc(C(F)(F)F)c1 | 97.3% |
| O=C(Nc1ccc(-n2cc(-c3ccncc3)c(-c3ccc(O)c(Cl)c3)n2)cc1)c1ccc(Cl)c(C(F)(F)F)c1 | 8.48% (active) |
| COc1ccc(/C=N/C2=NNC(C)(c3ccccc3O)N2C(Cc2c[nH]c3ccccc23)C(=O)O)cc1 (stereo not given) | 6.53% (active) |
| FC(F)(F)c1cn(CCN2CCOCC2)c2ncnc(Cl)c12 | -40.3% (active) |
| O=c1cc(Cl)[nH]c(=O)[nH]1 | 111% |
| CCCCNC(=O)Oc1ccc(/C(=C(/CC)Cc2ccccc2)c2ccc(OCCCN(C)C)cc2)cc1 | 22% |
| Cc1cc2c(cc1C)N(C(=O)CCl)CCN2C(=O)CCl | -13.6% (active) |
| COc1ccc(-c2nn(-c3ccc(NC(=O)c4ccc(Cl)c(C(F)(F)F)c4)cc3)cc2-c2ccncc2)cc1Cl | 7.78% (active) |
| CCCCCC/C=N/Nc1ccc([N+](=O)[O-])cn1 | 89.4% |
| COc1ccc(-n2c(-c3ccc(NC(=O)CCCl)cc3)nnc2-c2cc(OC)c(OC)c(OC)c2)cc1 | 6.09% (active) |
| O=S(=O)(CCN1CCOCC1)Nc1cncc(-c2ccc3ncnc(Nc4ccc(F)c(Cl)c4)c3c2)c1 | 90% |
| O=C(NCCNc1nccc(-c2c(-c3cccc(O)c3)nc3sccn23)n1)Nc1cc(C(F)(F)F)cc(C(F)(F)F)c1 | 65.3% |

| Compound | growth |
| --- | --- |
| COc1cc(Br)c(-c2nc(-c3ccccc3)c(-c3ccccc3)n2Cc2ccccc2)cc1OC | 47.3% |
| Cc1ccc2[nH]c3nc4cccnc4c(C)c3c2c1 | 2.59% (active) |
| Cc1ccc(=O)n(-c2ccc(Br)cc2F)c1 | 108% |
| CCOc1ccccc1C(=O)N1CCN(c2cc(Cl)cc(Cl)c2)CC1 | 6.79% (active) |
| Cc1[nH]c2ccc(F)cc2c1CCNC(=O)C1CCN(C(=O)c2ccc(-c3ccccc3)cc2)CC1 | 8.16% (active) |
| Fc1ccc(/C=N/n2c(-c3cc(Cl)cc(Cl)c3Cl)nn(CNc3ccc(Cl)nn3)c2=S)cc1 | 79.7% |
| COc1ccc(C(=O)NC(=O)Nc2ccc3c(c2)NC(=O)/C3=C\c2[nH]c(C)c(C(=O)O)c2C)c(F)c1 | 58.2% |
| S=c1ssnc1-c1ccccn1 | -25.5% (active) |
| O=C1CCC(=O)N1C1CCCCC1 | 96.4% |
| COc1cc(NS(=O)(=O)c2ccc(N)cc2)ncn1 | 97.2% |
| O=C1OC(c2ccc(-c3ccccc3)cc2)=C/C1=C/C=C/c1ccccc1 | 98.3% |
| O=C(C[n+]1ccccc1Cl)c1ccc2c(c1)CCCC2 | 59.8% |
| COc1cc(Cn2cc3c(c2)-c2onc(CO)c2CC3)cc(OC)c1OC | 71.8% |
| C[C@H]1C=C(C[C@@H](O)CC#CC#CCCCCC[C@@H](O)[C@H]2CCC(=O)O2)C(=O)O1 | 121% |
| CC(C)CCC[C@@H](C)[C@H]1CC[C@H]2[C@@H]3CC=C4N(c5ccccc5)C(=O)CC[C@]4(C)[C@H]3CC[C@]12C | 92.4% |
| CCOC(=O)c1noc2c1CCc1c-2cn(Cc2ccc(OC)cc2)c1-c1cc(OC)c(OC)c(OC)c1 | 17.8% |
| COc1ccc(-c2ccc(NC(=O)Nc3ccc(Cl)c(C(F)(F)F)c3)c(C)n2)cc1 | 35.7% |
| COC(=O)c1ccc(NC(N)=NCC(C)(C)COc2ccc(C(F)(F)F)cc2)nc1 | -32.3% (active) |
| Cc1ccc(-c2cc(-c3nnc(SCC(=O)c4ccccc4)o3)c3ccccc3n2)cc1 | 77.4% |
| O=S(c1ccccc1)c1ccc2nnnn2n1 (stereo not given) | 85.2% |
